Results from PubChem BioAssay AID651673 (Broad Institute, 2012).
The list shows a part of the results. Active and inactive are the calls of the source.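 The calls were made as follows: active = signal drop giving an AC50 within twice the top valid tested concentration of each sample (actives reach about 35 µM in these data); inactive = activity opposite to expected, plus the rest.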

Assay: acridine orange displacement from DNA – biochemical, fluorescence polarization, cherry-pick, artefact control for RAD54 inhibitor project, dose response (AID 651673);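 also: polarization loss reports compound binding to salmon sperm DNA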
Conditions: 20 min; series mostly up to 35 µM

outcome, inactive:
COc1ccc(CCn2c(=N)c(C(=O)NCC3CCCO3)cc3c(=O)n4cccc(C)c4nc32)cc1OC (stereo not drawn)
Cc1cccn2c(=O)c3cc(C#N)c(=O)n(CCCN4CCOCC4)c3nc12
Cc1cc2oc3ccc(NCCC4CCCN4C)cc3c(=O)c2cc1C (stereo not drawn)
COc1ccc(C(=O)Nc2cc(C)c(NC(=O)c3ccccc3OC)cn2)cc1
COc1cccc2sc3cc(NCC[C@@H]4CCCN4C)ccc3c(=O)c12
CCOC(=O)C1C(=O)NC(N2CCN(c3ccccc3)CC2)=NC1c1ccco1 (stereo not drawn)
CCN(CC)CCn1c2ccc(Cl)cc2c2nc(C)sc21
O=C(NCCCN1CCOCC1)c1cnn2c(-c3ccccc3)cc(-c3ccccc3)nc12
COC(=O)c1c(NC(=O)c2ccc(S(=O)(=O)N3CCOCC3)cc2)sc2c1CCN(C(C)C)C2
CN1CCN(CCCNC(=O)c2cc3c(=O)oc4ccccc4c3s2)CC1
CCOCCCNC(=S)Nc1ccc2nc(N3CCN(CC)CC3)cc(C)c2c1
CCn1c(=N)c(C(=O)NCCCOC)cc2c(=O)n3cccc(C)c3nc21
COc1ccccc1C(=O)C(O)c1ccccc1OC (stereo not drawn)
Cc1nc2ccccc2c2oc(C(=O)NCCCN3CCC(C)CC3)cc12
CCN(CC)CCCNC(=O)c1cc2c(=O)[nH]c3ccc(C)cc3c2s1
c1ccc(-c2nnc(SCc3nc4ccccc4[nH]3)o2)cc1
CC1CCc2sc3nc(N4CCN(CCO)CC4)n4ncnc4c3c2C1 (stereo not drawn)
CN(C)CCN(C(=O)CN1C(=O)c2ccccc2C1=O)c1nc2cc3c(cc2s1)OCCO3
